# Source: PubChem BioAssay (EPA / NIEHS)
# Activity calls are given as the source filed them. Rule for the calls: active = hit-call score of the fitted dose curve at least 0.9, where 1 is the maximum; inactive = score below 0.9.
# Read-out: Urokinase-type plasminogen activator receptor (uPAR), PLAUR (gene 5329)
# Assay: BSK_CASM3C_uPAR: BioMAP Diversity Plus: CASM3C Assay for Urokinase-type plasminogen activator receptor (uPAR) Biomarker Activity (AID 2283054);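 note: cell-surface uPAR protein level quantified by ELISA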
# Conditions: primary human coronary artery smooth muscle cells; actives raise or lower the signal
SMILES,outcome,AC50
CCCCOC(=O)CC(CC(=O)OCCCC)(OC(C)=O)C(=O)OCCCC,inactive,
OC12N=C(c3ccccc3)SC1Cc1cc(Cl)ccc12 (stereo not given),inactive,
CCCCCCCCCCCC[N+](C)(C)C,,19.9 µM (active)
Clc1ccccc1C(c1ccccc1)(c1ccccc1)n1ccnc1,,28.4 µM (active)
O=C=NCCCCCCN=C=O,inactive,
CCCCCc1ccc(N)cc1,inactive,
O=C(OCCCCCCOC(=O)c1ccccc1)c1ccccc1,inactive,
C[C@]12CC[C@@H]3c4ccc(O)cc4CC[C@H]3[C@@H]1CCC2=O,inactive,
O=c1c(-c2ccc(O)cc2)coc2cc(O)cc(O)c12,,29.6 µM (active)
C[C@]12CC[C@@H]3c4ccc(O)cc4CC[C@H]3[C@@H]1CC[C@H]2O,inactive,
CCCCCCCCCCCO,inactive,
Oc1ccc2ccccc2c1,inactive,
O=C1c2ccccc2C(=O)N1CCc1noc(-c2ccc(CN3CCCCCC3)s2)n1,inactive,
CCO[Si](CCCNC(N)=O)(OCC)OCC,inactive,
CCCOC(=O)c1cc(O)c(O)c(O)c1,inactive,
CCCCCCCCCC(=O)O,inactive,
CN(C[C@@H](CC[N+]12CCC(C3CCCCC3)(CC1)CC2)c1ccc(Cl)c(Cl)c1)C(=O)c1cc(C(F)(F)F)cc(C(F)(F)F)c1,,13 µM (active)
Cc1cn([C@H]2C[C@H](N=[N+]=[N-])[C@@H](CO)O2)c(=O)[nH]c1=O,inactive,
Cc1cc(F)ccc1-c1cc(N2CC[C@@H](O)[C@H]2CO)ncc1N(C)C(=O)C(C)(C)c1cc(C(F)(F)F)cc(C(F)(F)F)c1,,31.1 µM (active)

SMILES,outcome,AC50
CC[C@@H]1C[C@H](N(Cc2cc(C(F)(F)F)cc(C(F)(F)F)c2)C(C)=O)c2cc(C(F)(F)F)ccc2N1C(=O)OC(C)C,inactive,
CC(=O)N1CCN(c2ccc(OC[C@H]3CO[C@](Cn4ccnc4)(c4ccc(Cl)cc4Cl)O3)cc2)CC1,inactive,
CCCCCCCC[Si](OCC)(OCC)OCC,inactive,
O=C1CCC(C2CCCCC2)CC1,inactive,
CN1C(=O)N(c2ccccc2Br)Cc2cnc(Nc3ccc4c(c3)OCC(CO)O4)nc21 (stereo not given),,13.6 µM (active)
CN(C)c1ccc(C(=C2C=CC(=[N+](C)C)C=C2)c2ccc(N(C)C)cc2)cc1,,1.54 µM (active)
CCCCCCCCCCCCO,inactive,
CCCC(=O)OCCC(C)C,inactive,
c1ccc2n[nH]nc2c1,inactive,
O=CCCCC=O,inactive,
COc1ccc2cc(S(=O)(=O)N[C@H](CC(=O)N[C@H](Cc3ccc(CN4[C@H](C)CCC[C@@H]4C)cc3)C(=O)N(C)C(C)C)c3ccc4c(c3)OCO4)ccc2c1,inactive,
Cc1ccc2oc(CN(Cc3ccccc3)C(=O)Nc3c(F)cc(F)cc3F)c(-c3ccc(Cl)cc3)c2c1,inactive,
O=c1ccc2ccccc2o1,inactive,
Cc1ncc(CO)c(CO)c1O,inactive,
Cc1cccc2ccccc12,inactive,
CCCCCCCCN(C)CCCCCCCC,inactive,
Cc1occc1C(=O)Nc1ccc(C(=O)N2CCC(F)(F)/C(=C\C(=O)N3CCC(N4CCCCC4)CC3)c3ccccc32)cc1,inactive,
CC[C@H](NC(=O)c1cc(F)ccc1NS(=O)(=O)c1cccc2cccnc12)c1ccccc1,inactive,
Cc1ccc(C(C)C)cc1,inactive,

# Read-out: Vascular cell adhesion molecule 1 (VCAM1), VCAM1 (gene 7412)
# Assay: BSK_CASM3C_VCAM1: BioMAP Diversity Plus: CASM3C Assay for Vascular cell adhesion molecule 1 (VCAM1) Biomarker Activity (AID 2283055);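 note: VCAM-1 protein level quantified by ELISA on the cells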
# Conditions: primary human coronary artery smooth muscle cells; actives raise or lower the signal
SMILES,outcome,AC50
CCCCOC(=O)CC(CC(=O)OCCCC)(OC(C)=O)C(=O)OCCCC,inactive,
OC12N=C(c3ccccc3)SC1Cc1cc(Cl)ccc12 (stereo not given),inactive,
CCCCCCCCCCCC[N+](C)(C)C,,32.9 µM (active)
Clc1ccccc1C(c1ccccc1)(c1ccccc1)n1ccnc1,,31.9 µM (active)
O=C=NCCCCCCN=C=O,inactive,
CCCCCc1ccc(N)cc1,inactive,
O=C(OCCCCCCOC(=O)c1ccccc1)c1ccccc1,inactive,
C[C@]12CC[C@@H]3c4ccc(O)cc4CC[C@H]3[C@@H]1CCC2=O,inactive,
O=c1c(-c2ccc(O)cc2)coc2cc(O)cc(O)c12,,25.7 µM (active)
C[C@]12CC[C@@H]3c4ccc(O)cc4CC[C@H]3[C@@H]1CC[C@H]2O,,16 µM (active)
CCCCCCCCCCCO,inactive,
Oc1ccc2ccccc2c1,inactive,
O=C1c2ccccc2C(=O)N1CCc1noc(-c2ccc(CN3CCCCCC3)s2)n1,inactive,
CCO[Si](CCCNC(N)=O)(OCC)OCC,inactive,
CCCOC(=O)c1cc(O)c(O)c(O)c1,inactive,
CCCCCCCCCC(=O)O,inactive,
CN(C[C@@H](CC[N+]12CCC(C3CCCCC3)(CC1)CC2)c1ccc(Cl)c(Cl)c1)C(=O)c1cc(C(F)(F)F)cc(C(F)(F)F)c1,,14.3 µM (active)
Cc1cn([C@H]2C[C@H](N=[N+]=[N-])[C@@H](CO)O2)c(=O)[nH]c1=O,inactive,
Cc1cc(F)ccc1-c1cc(N2CC[C@@H](O)[C@H]2CO)ncc1N(C)C(=O)C(C)(C)c1cc(C(F)(F)F)cc(C(F)(F)F)c1,,25.4 µM (active)

SMILES,outcome,AC50
CC[C@@H]1C[C@H](N(Cc2cc(C(F)(F)F)cc(C(F)(F)F)c2)C(C)=O)c2cc(C(F)(F)F)ccc2N1C(=O)OC(C)C,inactive,
CC(=O)N1CCN(c2ccc(OC[C@H]3CO[C@](Cn4ccnc4)(c4ccc(Cl)cc4Cl)O3)cc2)CC1,inactive,
O=C1CCC(C2CCCCC2)CC1,inactive,
CN1C(=O)N(c2ccccc2Br)Cc2cnc(Nc3ccc4c(c3)OCC(CO)O4)nc21 (stereo not given),inactive,
CN(C)c1ccc(C(=C2C=CC(=[N+](C)C)C=C2)c2ccc(N(C)C)cc2)cc1,,8.39 µM (active)
CCCCCCCCCCCCO,,31 µM (active)
CCCC(=O)OCCC(C)C,inactive,
c1ccc2n[nH]nc2c1,inactive,
O=CCCCC=O,,22.4 µM (active)
COc1ccc2cc(S(=O)(=O)N[C@H](CC(=O)N[C@H](Cc3ccc(CN4[C@H](C)CCC[C@@H]4C)cc3)C(=O)N(C)C(C)C)c3ccc4c(c3)OCO4)ccc2c1,inactive,
Cc1ccc2oc(CN(Cc3ccccc3)C(=O)Nc3c(F)cc(F)cc3F)c(-c3ccc(Cl)cc3)c2c1,inactive,
O=c1ccc2ccccc2o1,inactive,
Cc1ncc(CO)c(CO)c1O,inactive,
Cc1cccc2ccccc12,inactive,
CCCCCCCCN(C)CCCCCCCC,inactive,
Cc1occc1C(=O)Nc1ccc(C(=O)N2CCC(F)(F)/C(=C\C(=O)N3CCC(N4CCCCC4)CC3)c3ccccc32)cc1,inactive,
CC[C@H](NC(=O)c1cc(F)ccc1NS(=O)(=O)c1cccc2cccnc12)c1ccccc1,inactive,
Cc1ccc(C(C)C)cc1,inactive,
